Source: PubChem (National Center for Advancing Translational Sciences (NCATS))
The list is not random: actives were taken first. Their share in the collection is about 21%.
Shiga toxin inh: inhibitors of Shiga toxin in Vero cells. Vero cells, Shiga toxin protein synthesis inhibition reporter. inhibition, % at 38.7 µM. 290,000 compounds, 9.2% hits. AID 2315; in the data active = inhibition mostly above about 28%, no sharp cut-off; inactive = mostly below about 43%; also: 0% is about no effect
Pf growth 48h: inhibits P. falciparum growth in the first generation, 48 h. 310,000 compounds, 5.9% hits. AID 504832. P. falciparum luciferase growth in erythrocytes, 48 h. Potency, µM (series often up to 28.7 µM), inactives show at the highest dose activity change, negative = inhibition, actives largely listed as inhibitors; also: potency is read from the fitted curve at half-maximal effect; % is scaled to controls: 0 for no effect and ±100 for the full control effect
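Luminescence readout; reporter = integrated firefly luciferase in P. falciparum. RBC culture at 2% hematocrit, 0.1% parasitemia final, 37 C/5% CO2; decreased signal taken as growth inhibition.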
NS1 function inh: influenza NS1 inhibition; Potency, µM (highest dose often 46.1 µM), for the others: at the highest dose activity, positive = more growth; 270,000 compounds, 0.4% hits; calls by dose curve; also: potency is read from the fitted curve at half-maximal effect; actives are rising curves; nearly all actives have a fitted effect of over 50% in size
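A cell-based growth assay was used: compounds that relieve NS1-induced slow growth of budding yeast raise OD600. Assay medium was yeast nitrogen base with ammonium sulphate and -URA supplement, pH 6.0, with 2% galactose.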
CHX counter: counter-screen hit for Shiga toxin inhibitors, cycloheximide. cell reporter, cycloheximide protein synthesis inhibition counterscreen. max response, %. 300,000 compounds, 12% hits. AID 2314; in the data active = max response mostly above about 13%, no sharp cut-off; inactive = mostly below about 14%; also: read at 38.3 µM for the half of the compounds with a filed dose; 0% is about no effect
Pf growth 96h: P. falciparum growth inhibition at 96 hours; P. falciparum luciferase reporter growth, 96 h; Potency, µM (highest dose often 28.7 µM), without a hit: at the highest dose activity change, negative = inhibition, hits mostly inhibitors; 320,000 compounds, 6.9% hits; AID 504834; also: potency is read from the fitted curve at half-maximal effect; % is scaled to controls: 0 for no effect and ±100 for the full control effect
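P. falciparum expressing integrated firefly luciferase grown in erythrocytes (2% hematocrit, 0.05% parasitemia final) with compounds for 96 hours at 37 C, 5% CO2. Growth inhibition read as loss of luminescence after adding luciferase detection reagent.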
* = called active by the depositor; ? = inconclusive; / = no result shown; ! = not confirmed by another sample; [ ] = dose if it differs, or a comment. Unless noted, calls follow the shape of the dose curve; as a rule, active = well fitted inhibition curve with a large enough effect; inconclusive = small, poorly fitted or top-dose-only effect, or another doubt; inactive = no such curve, though single readings can be large or run the other way.

SMILES	Shiga toxin inh	Pf growth 48h	NS1 function inh	CHX counter	Pf growth 96h
CC(=O)N1CCN(S(=O)(=O)c2cccc(C(=O)Nc3nccs3)c2)CC1	12.4	?	/	-0.4	?
CCN(CC)CCCNC(=O)c1sc2nc(-c3ccc(F)cc3)cn2c1C	10.2	/	-9.6%	-1.8	13.1µM*
CC(NC1=NCCS1)c1ccccc1 (centres undefined)	-6.6	?	/	0.7	-31.3%[5.75 µM]
COc1cc(CNC(C)c2ccccc2)cc(Cl)c1OCC(=O)Nc1ccccc1 (centres undefined)	10.6	11.7µM*	-14.3%	0.9	?
COC(=O)C1=C(c2ccc(Cl)c(C(F)(F)F)c2)C[C@@H]2CC[C@H]1N2C(=O)NCCOc1ccccc1Cl	/	9.28µM*	/	/	6.57µM*
CCN(CC)c1ccc(NC(=S)NC(=O)c2cccs2)cc1	87.6*	?	-8.0%	46.2*	?
CCN1CCCC1CN(Cc1cc2ccc(C)c(C)c2[nH]c1=O)C(=O)Nc1ccccc1OC (centres undefined)	24.8	-0.2%	10.3%	7.7	?
C(=N\Nc1nc2ccccc2s1)/c1cccs1	103.1*	1.8%	-14.9%	50.0*	7.5%
O=C(O)c1ccccc1C(=O)Nc1nc(-c2ccc3ccccc3c2)cs1	65.9*	39.3%	?	36.4*	6.9%
CC1CCN(c2ccc3nnc(CCC(=O)Nc4ccc(F)cc4)n3n2)CC1	-7.6	?	-12.6%	-3.3	?
CCN1CCc2nc(NC(=O)c3ccc(S(=O)(=O)N(C)C)cc3)sc2C1	25.7	83.8%	/	7.9	-9.3%
COc1ccc(CCNC(=O)CS(=O)(=O)c2cn(CC(=O)N3CCCC3)c3ccccc23)cc1OC	-11.4	0.7%	/	10.1	-1.6%
Nc1nccnc1C(=O)OCC(=O)NC1CCCc2ccccc21 (centres undefined)	/	-18.9%	/	/	-3.3%
CC(=O)c1cccc(NC(=O)c2csc(-n3nc(C)cc3C(F)(F)F)n2)c1	-14.5	?	20.5%	-5.1	?
NNC(=O)c1ccccc1OCCOc1ccccc1	5.9	0.0%	8.8%	-3.1	-8.8%
COc1cc(/C=C2/NC(=O)N(Cc3ccccc3F)C2=O)ccc1O	0.3	?	/	-5.9	37.0%
CCCCC(=O)NC(c1cccs1)c1cc(Cl)c2cccnc2c1O (centres undefined)	-3.6	0.738µM*	-53.3%	-3.4	0.0%
Cc1cc(C)cc(Oc2coc3cc(O)ccc3c2=O)c1	/	20.7%	-1.0%	5.3	?
CC1(C)CC(=O)C(C=NCCc2ccc(O)cc2)=C(O)C1	8.6	-13.9%	12.6%	-4.7	5.22µM*
CC(C)=CCc1c(O)ccc2c1OC(c1ccc(O)c(O)c1)CC2=O (centres undefined)	4.2	4.1%	6.5%	14.1*	?
COc1ccc(-n2nc(C(=O)NCC(=O)N3CCCCCC3)c3ccccc3c2=O)cc1OC	14.7	-28.6%	4.0%	24.3*	2.94µM*
Cc1ccc(-c2nc(CN(C)C3CCOCC3)c(C)o2)s1	-3.3	38.0%	3.3%	9.0	?
CN(C)S(=O)(=O)c1cccc(-c2nnc(SCCNCCO)n2-c2ccc(F)cc2)c1	27.0	-14.4%	15.6%	8.4	-23.5%
Clc1ccc(-c2c[n+](Cc3ccc(Br)cc3)c3n2CCCCC3)cc1	7.7	0.415µM*	-0.6%	5.1	0.0586µM*
CN1/C(=C/C(=O)CSc2ccccc2C(=O)O)C(C)(C)c2ccccc21	-2.3	-4.7%	10.3%	-1.6	44.0%
SMILES	Shiga toxin inh	Pf growth 48h	NS1 function inh	CHX counter	Pf growth 96h
CCOc1ccc(-c2nnc(NC(=O)Cc3ccc(OC)cc3)o2)cc1	25.9	22.7%	0.2%	25.2	14.2%
Cc1cccc(NC(=O)[C@@H](NC(=O)N2C[C@H]3C[C@@H](C2)c2cccc(=O)n2C3)C(C)C)c1	-4.1	17.7%	22.1%	1.7	5.22µM*
COc1ccc(-n2c(C)c(C(C)=O)c3cc(OC(C)=O)ccc32)cc1	-22.3	104.3%	4.3%	-3.5	-25.9%
CN1CCN(C(=O)CCCOc2ccc(Cl)cc2Cl)CC1	-6.7	14.9%	10.3%	10.0	?
C=CCn1c(SCC(=O)Nc2ccccc2)nnc1-c1cccc(S(=O)(=O)N2CCOCC2)c1	20.3	/	-4.9%	11.4	27.0%
COc1cc2c(c(OC)c1OC)-c1c(cc3c(c1OC)OCO3)[C@@H](OC(C)=O)[C@H](C)[C@H](C)C2	17.3	13.1µM*	?	-3.8	10.4µM*
CC(=O)Oc1cc(C)c(OC(C)=O)c2ccccc12	/	6.75µM*	/	/	4.78µM*
O=c1[nH]c2ccccc2nc1/C=C/c1ccc(F)cc1	73.2*	255.1%	?	37.3*	65.6%[5.75 µM]
COc1cc(CC(=O)OCC(=O)N2CC(C)CC(C)C2)cc(OC)c1OC (centres undefined)	-7.0	?	1.2%	1.0	-5.9%
COc1cc2cccc(OC)c(=O)c2c(O)c1OC	23.0	58.0%	-3.7%	33.8*	101.1%
O=[N+]([O-])c1ccc(C[n+]2cc(-c3ccccc3)n3c2CCCCC3)cc1	-0.2	5.22µM*	/	-3.0	-84.2%
O=C(COc1ccc(S(=O)(=O)NC2CCCCC2)cc1)NCc1ccccn1	-8.6	0.8%	-6.1%	0.5	4.15µM*
COC(=O)C1CCCN1S(=O)(=O)c1ccccc1NC(=O)c1cc(OC)c(OC)c(OC)c1 (centres undefined)	-2.0	?	-11.7%	-3.5	-2.5%
CC1CCc2c(sc3nc(CSc4nnnn4C)[nH]c(=O)c23)C1 (centres undefined)	26.0	18.8%	-3.3%	17.8*	32.9%
COC(=O)c1cnn(-c2nc(OC)cc(OC)n2)c1C	17.2	-0.3%	-9.9%	-4.3	21.0%
Cc1noc(NS(=O)(=O)c2ccc(NC(=O)CS(=O)(=O)c3ccccc3)cc2)c1C	-4.0	-2.6%	-14.0%	-1.0	-19.0%
O=S(=O)(c1ccc2c(c1)OCCO2)N1CCN(S(=O)(=O)c2cc(F)c(Br)cc2F)CC1	-5.7	/	/	-9.1	/
CC(C)(C)c1ccc(CN2C3=NCCCN3c3ccccc32)cc1	-7.3	3.7µM*	-0.8%	-5.4	0.8%
COc1cccc(N2CCN(C(=O)CCc3nnc4ccc(N5CCCC5)nn34)CC2)c1	-5.4	?	23.3%	-1.5	?
COc1ccccc1C(=O)Nc1nc2cc3c(cc2s1)OCCO3	60.8*	113.0%	7.7%	34.2*	168.3%
O=C(CSc1ncccn1)NCc1ccc(Cl)cc1	73.3*	120.8%	-1.2%	48.8*	200.0%
CCCC[N+]12CCC(CC1)C(=C(c1ccccc1)c1ccccc1)C2	-4.7	1.31µM*	-0.4%	-3.2	0.738µM*
Nc1ccccc1-c1nc2ccccc2s1	106.1*	68.3%	-6.3%	40.5*	9.28µM*
COc1cccc2cc(C(=O)C3=C(O)C(=O)N(CCN(C)C)C3c3ccc(Cl)cc3)oc12 (centres undefined)	-9.9	2.2%	4.3%	-3.2	4.9%
COCCNC(=O)C(c1ccc(F)cc1)N(Cc1ccccc1)C(=O)CCC(=O)Nc1nccs1 (centres undefined)	-8.0	-8.0%	-12.1%	-6.9	?
COc1ccc(C2CC(O)(c3ccccc3)Oc3cc(OC)c(OC)c(OC)c32)cc1 (centres undefined)	33.2	10.4µM*	4.9%	19.6*!	10.4µM*
CCCCC(=O)Nc1ccccc1C(C)C	-2.2	10.5%	0.3%	-1.1	22.0%
CCN1CCc2nc(NC(=O)C(c3ccccc3)c3ccccc3)sc2C1	-25.7	/	3.5%	-1.9	8.28µM*
Cc1ccc(-c2csc(NC(=O)CN3CCOCC3)n2)cc1	10.8	-6.4%	7.0%	0.6	-1.6%
CC(NCc1ccccc1C(F)(F)F)C(O)c1ccccc1 (centres undefined)	19.8	8.28µM*	5.6%	4.2	-0.8%
